Experimental data from the supplement of paper PMC6805474.

System: Schistosoma mansoni schistosomula (NMRI)
Experiment: phenotypic severity score (0-4); higher = more antischistosomal effect, active = 2 or more
Details: 48 h; 10 µM
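Further: visual microscopic scoring of shape, motility and density changes versus 0.5% DMSO solvent controls, one point per descriptor, degeneracy or death scored 4, mean of duplicate wells.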

Row | SMILES | phenotypic severity score
1 | O=C(Nc1ccc(F)c(-c2nc3cc(-c4ccccc4)cnc3[nH]2)c1)N1CCCC1 | 4 (active)
2 | O=C(C(Cc1c[nH]c2ccccc12)NS(=O)(=O)c1ccc(Cl)cc1)N1CCCCC1 (stereo not drawn) | 0 (inactive)
3 | N=C(N)c1ccc(-c2cc(-c3ccccc3)on2)cc1 | 1 (inactive)
4 | Nc1ncc(-c2cn[nH]c2)cc1-c1nc2cc(Cl)cnc2[nH]1 | 0 (inactive)
5 | NC(=O)c1cc(-c2ccsc2)ccc1OCCOc1ccccc1 | 0 (inactive)
6 | CC(C)(C)n1nc(Cc2cccc3ccccc23)c2c(N)ncnc21 | 0 (inactive)
7 | O=C([C@@H](c1ccc(Cl)cc1)c1cccnc1)N1CCN(c2ccc(C(F)(F)F)cc2)CC1 | 2 (active)
8 | CCc1ccc([C@@H]2C[C@H](C(F)(F)F)n3ncc(C(=O)NCc4ccc(OC)cc4)c3N2)cc1 | 1 (inactive)
9 | COc1ccc2nccc(NC(=O)C3CCN(CCc4ccc(Cl)cc4)CC3)c2n1 | 0 (inactive)
10 | c1ccc(-c2cc(N3CCCCC3)c3ccccc3n2)nc1 | 0 (inactive)
11 | O[C@@H](c1cc(C(F)(F)F)nc2c(C(F)(F)F)cccc12)[C@H]1CCCCN1 | 4 (active)
12 | NS(=O)(=O)c1cccc(-c2ccc3ncc(N4CCOCC4)nc3c2)c1 | 0 (inactive)
13 | Nc1ncnc2c1c(-c1cnc3ccccc3c1)nn2CC1CCNCC1 | 0 (inactive)
14 | CO[C@H]1/C=C/O[C@@]2(C)Oc3c(C)c(O)c4c(O)c(/c(=C/NN5CCN(C)CC5)c(O)c4c3C2=O)=N\C(=O)/C(C)=C\C=C/[C@H](C)[C@H](O)[C@@H](C)[C@@H](O)[C@@H](C)[C@H](OC(C)=O)[C@@H]1C | 0 (inactive)
15 | COc1ccc(-c2cnc3ccc(NCc4ccc(S(N)(=O)=O)cc4)nn23)cn1 | 0 (inactive)
16 | c1coc(CNc2nc(N3CCCCC3)nc3ccccc23)c1 | 2 (active)
17 | CCOC(=O)NC(=O)c1ccsc1NC(=O)c1nc2ccccc2s1 | 0 (inactive)
18 | COc1ccc(Cn2cnc3c(-c4ccco4)nc(Cl)nc32)cc1 | 0 (inactive)
19 | Cc1ccc(NC(=O)CC2COc3ccccc3O2)cc1Cl (stereo not drawn) | 0 (inactive)
20 | O=C(NCCc1ccccc1)c1cc(-c2cccnc2)cnc1NCC1CC1 | 2 (active)

Row | SMILES | phenotypic severity score
21 | CCN(CC)S(=O)(=O)c1ccc(Cl)c(C(=O)Nc2ccc3nc(C)sc3c2)c1 | 0 (inactive)
22 | CCN(CC)C(=O)N1CCN(C)CC1 | 0 (inactive)
23 | CC(C)n1ncc2c(C(=O)NCC(c3cccs3)N3CCOCC3)cc(-c3ccccc3)nc21 (stereo not drawn) | 0 (inactive)
24 | Cc1nn(C)cc1C(C)Nc1nncc(-c2ccc(C(F)(F)F)cc2)n1 (stereo not drawn) | 0 (inactive)
25 | c1ccc(Oc2ccc(-c3cc(N4CCOCC4)[nH]n3)cc2)cc1 | 0 (inactive)
26 | Cc1cccnc1NC(=O)c1cccc(OCc2c(C)noc2C)c1 | 0 (inactive)
27 | Cc1cc(OCC(=O)NCc2ccccc2)c2cc(Br)ccc2n1 | 0 (inactive)
28 | O=C(Nc1nc(-c2ccccn2)cs1)C1CC1c1ccccc1F (stereo not drawn) | 0 (inactive)
29 | CNC(=O)c1cc(S(=O)(=O)N2CCN(c3ccccn3)CC2)cs1 | 0 (inactive)
30 | O=C(CN1CCOCC1)Nc1ccc2ncnc(Nc3ccc(OCc4cccc(F)c4)c(Cl)c3)c2c1 | 0 (inactive)
31 | COc1ccccc1C(C)NCC(=O)Nc1cc(C(F)(F)F)ccc1Cl (stereo not drawn) | 0 (inactive)
32 | Nc1ccc(C(=O)Nc2ccc(-c3nc4ccccc4o3)cc2)cc1 | 0 (inactive)
33 | CC1CCCN(C(=O)C(C)Nc2cc(Cl)ccc2N2CCOCC2)C1 (stereo not drawn) | 0 (inactive)
34 | CC(C)(C(=O)Nc1ccc(F)cc1)n1cc(-c2ccccc2F)cn1 | 0 (inactive)
35 | COc1ccc(C2CC(c3cccs3)=NN2C(=O)c2ccco2)cc1OC (stereo not drawn) | 0 (inactive)
36 | CO[C@@H](C(=O)N1Cc2[nH]nc(NC(=O)c3ccc(N4CCN(C)CC4)cc3)c2C1)c1ccccc1 | 0 (inactive)
37 | CNc1snc(C)c1C(=O)NCCOc1ccc(OC)cc1 | 0 (inactive)
38 | COc1ccc(-c2cnc3ccc(N4CCCC4)nn23)cc1OC | 4 (active)
39 | Cc1ccc2nc(C)c(-c3ccn(Cc4ccccc4)n3)n2c1 | 4 (active)

Same assay, conditions: 72 h; 10 µM

Row | SMILES | phenotypic severity score
40 | O=C(Nc1ccc(F)c(-c2nc3cc(-c4ccccc4)cnc3[nH]2)c1)N1CCCC1 | 4 (active)
41 | O=C(C(Cc1c[nH]c2ccccc12)NS(=O)(=O)c1ccc(Cl)cc1)N1CCCCC1 (stereo not drawn) | 0 (inactive)
42 | N=C(N)c1ccc(-c2cc(-c3ccccc3)on2)cc1 | 0 (inactive)
43 | Nc1ncc(-c2cn[nH]c2)cc1-c1nc2cc(Cl)cnc2[nH]1 | 0 (inactive)
44 | NC(=O)c1cc(-c2ccsc2)ccc1OCCOc1ccccc1 | 0 (inactive)
45 | CC(C)(C)n1nc(Cc2cccc3ccccc23)c2c(N)ncnc21 | 0 (inactive)
46 | O=C([C@@H](c1ccc(Cl)cc1)c1cccnc1)N1CCN(c2ccc(C(F)(F)F)cc2)CC1 | 4 (active)
47 | CCc1ccc([C@@H]2C[C@H](C(F)(F)F)n3ncc(C(=O)NCc4ccc(OC)cc4)c3N2)cc1 | 0 (inactive)
48 | COc1ccc2nccc(NC(=O)C3CCN(CCc4ccc(Cl)cc4)CC3)c2n1 | 0 (inactive)
49 | c1ccc(-c2cc(N3CCCCC3)c3ccccc3n2)nc1 | 1 (inactive)
50 | O[C@@H](c1cc(C(F)(F)F)nc2c(C(F)(F)F)cccc12)[C@H]1CCCCN1 | 4 (active)
51 | NS(=O)(=O)c1cccc(-c2ccc3ncc(N4CCOCC4)nc3c2)c1 | 0 (inactive)
52 | Nc1ncnc2c1c(-c1cnc3ccccc3c1)nn2CC1CCNCC1 | 0 (inactive)
53 | CO[C@H]1/C=C/O[C@@]2(C)Oc3c(C)c(O)c4c(O)c(/c(=C/NN5CCN(C)CC5)c(O)c4c3C2=O)=N\C(=O)/C(C)=C\C=C/[C@H](C)[C@H](O)[C@@H](C)[C@@H](O)[C@@H](C)[C@H](OC(C)=O)[C@@H]1C | 0 (inactive)
54 | COc1ccc(-c2cnc3ccc(NCc4ccc(S(N)(=O)=O)cc4)nn23)cn1 | 0 (inactive)
55 | c1coc(CNc2nc(N3CCCCC3)nc3ccccc23)c1 | 4 (active)
56 | CCOC(=O)NC(=O)c1ccsc1NC(=O)c1nc2ccccc2s1 | 0 (inactive)
57 | COc1ccc(Cn2cnc3c(-c4ccco4)nc(Cl)nc32)cc1 | 0 (inactive)
58 | Cc1ccc(NC(=O)CC2COc3ccccc3O2)cc1Cl (stereo not drawn) | 0 (inactive)
59 | O=C(NCCc1ccccc1)c1cc(-c2cccnc2)cnc1NCC1CC1 | 0 (inactive)

Row | SMILES | phenotypic severity score
60 | CCN(CC)S(=O)(=O)c1ccc(Cl)c(C(=O)Nc2ccc3nc(C)sc3c2)c1 | 0 (inactive)
61 | CCN(CC)C(=O)N1CCN(C)CC1 | 0 (inactive)
62 | CC(C)n1ncc2c(C(=O)NCC(c3cccs3)N3CCOCC3)cc(-c3ccccc3)nc21 (stereo not drawn) | 1 (inactive)
63 | Cc1nn(C)cc1C(C)Nc1nncc(-c2ccc(C(F)(F)F)cc2)n1 (stereo not drawn) | 0 (inactive)
64 | c1ccc(Oc2ccc(-c3cc(N4CCOCC4)[nH]n3)cc2)cc1 | 0 (inactive)
65 | Cc1cccnc1NC(=O)c1cccc(OCc2c(C)noc2C)c1 | 0 (inactive)
66 | Cc1cc(OCC(=O)NCc2ccccc2)c2cc(Br)ccc2n1 | 0 (inactive)
67 | O=C(Nc1nc(-c2ccccn2)cs1)C1CC1c1ccccc1F (stereo not drawn) | 0 (inactive)
68 | CNC(=O)c1cc(S(=O)(=O)N2CCN(c3ccccn3)CC2)cs1 | 0 (inactive)
69 | O=C(CN1CCOCC1)Nc1ccc2ncnc(Nc3ccc(OCc4cccc(F)c4)c(Cl)c3)c2c1 | 0 (inactive)
70 | COc1ccccc1C(C)NCC(=O)Nc1cc(C(F)(F)F)ccc1Cl (stereo not drawn) | 0 (inactive)
71 | Nc1ccc(C(=O)Nc2ccc(-c3nc4ccccc4o3)cc2)cc1 | 0 (inactive)
72 | CC1CCCN(C(=O)C(C)Nc2cc(Cl)ccc2N2CCOCC2)C1 (stereo not drawn) | 0 (inactive)
73 | CC(C)(C(=O)Nc1ccc(F)cc1)n1cc(-c2ccccc2F)cn1 | 0 (inactive)
74 | COc1ccc(C2CC(c3cccs3)=NN2C(=O)c2ccco2)cc1OC (stereo not drawn) | 0 (inactive)
75 | CO[C@@H](C(=O)N1Cc2[nH]nc(NC(=O)c3ccc(N4CCN(C)CC4)cc3)c2C1)c1ccccc1 | 0 (inactive)
76 | CNc1snc(C)c1C(=O)NCCOc1ccc(OC)cc1 | 0 (inactive)
77 | COc1ccc(-c2cnc3ccc(N4CCCC4)nn23)cc1OC | 4 (active)
78 | Cc1ccc2nc(C)c(-c3ccn(Cc4ccccc4)n3)n2c1 | 4 (active)
